From PubChem BioAssay AID1985 (Southern Research Specialized Biocontainment Screening …, 2009)
In all, about 2,300 compounds went through this assay and about 1,000 (43%) were called active. How the calls were made is not given here. The set was probably picked from earlier hits. This is one part of the list. Entries that show only a call come without a potency. Potency and affinity values are given separately.

Experiment: modified counter assay using GFP fluorescence, PhoP regulon inhibitor project, dose response (AID 1985)
Settings: S. Typhi, 4 h; series mostly up to 150 µM
With `COc1cc(/C=C(/C#N)C(=O)Nc2ccccc2)c(Br)cc1OCc1ccc(C(=O)O)cc1` the outcome was “inactive”.
For `CCC(=O)N1CCc2cc(S(=O)(=O)NCCCN3CCN(Cc4ccccc4)CC3)ccc21`, the outcome was “inactive”.
In the case of `CCNC(=S)Nc1cc(-c2ccc(Cl)cc2)[nH]n1`, the outcome is reported as “inactive”.
In the case of `CCn1nnnc1SCC(=O)c1cc(Cl)ccc1OC`, the outcome is reported as “inactive”.
In the case of `CC1CCC(C(C)C)C(OC(=O)C[n+]2cc(-c3ccc(Cl)cc3)n3c2CCC3)C1` (stereo not drawn), the outcome is reported as “inactive”.
For `CC1CCC(C(C)C)C(OC(=O)Cn2c(-c3ccc(Br)cc3)[n+](C)c3ccccc32)C1` (stereo not drawn), the outcome was “inactive”.
In the case of `COc1ccc(OC)c(C(=O)c2ccc(C(=O)O)cc2)c1`, the outcome is reported as “inactive”.
With `Cc1ccc(NC2=C(Cl)C(=O)OC2OC(=O)c2ccco2)c(C)c1` (stereo not drawn) the outcome was “inactive”.
In the case of `COC(=O)c1cn(C(=O)c2ccco2)c2ccccc12`, the outcome is reported as “inactive”.
In the case of `COC(=O)c1ccc(OC(=O)c2cccnc2)cc1`, the outcome is reported as “inactive”.
For `COc1ccc(N(C(=O)c2cccnc2)S(=O)(=O)c2cccc([N+](=O)[O-])c2)cc1`, the outcome was “inactive”.
With `CCN(C1CCCCC1)S(=O)(=O)c1ccc(OC)c(C)c1` the outcome was “inactive”.
In the case of `CSC1=NC2(C)CCCCC2C12C=CC(=O)C=C2` (stereo not drawn), the outcome is reported as “inactive”.
For `Cc1cc(NC(=O)CSc2nnc(-c3cccnc3)n2N)no1`, the outcome was “inactive”.
In the case of `COc1ccc(C(=O)CSc2nnc(-c3cnccn3)n2Cc2ccco2)cc1`, the outcome is reported as “inactive”.
In the case of `Cc1cc(C)c(CSc2ncnc3nc[nH]c23)c(C)c1`, the outcome is reported as “inactive”.
In the case of `Cc1nc2ccc(NC(=O)c3cccc(C(F)(F)F)c3)cc2o1`, the outcome is reported as “inactive”.
With `CC(=O)c1ccc(NC(=S)NC(NC(=O)c2ccco2)C(Cl)(Cl)Cl)cc1` (stereo not drawn) the outcome was “inactive”.
With `O=C(Nc1ccc2c(c1)nc1n2CCN(Cc2ccccc2)C1)c1cccs1` the outcome was “inactive”.
For `Cn1cnc2cc(NC(=O)c3cccs3)ccc21`, the outcome was “inactive”.
In the case of `N#CC(C(=O)C12CC3CC(CC(C3)C1)C2)c1nc2ccccc2[nH]1` (stereo not drawn), the outcome is reported as “inactive”.
For `c1ccc(N2CCN(c3nc4ccccc4[nH]3)CC2)nc1`, the outcome was “inactive”.
With `Cc1nn(-c2nc3ccccc3[nH]2)c(N)c1-c1ccccc1` the outcome was “inactive”.
In the case of `COc1ccc(NC(=O)Cn2c(=O)oc3cc(S(=O)(=O)N4CCCC4)ccc32)c(OC)c1`, the outcome is reported as “inactive”.
With `COc1cc(CNC(=O)CCC(=O)N2C[C@H]3C[C@H](C2)c2cccc(=O)n2C3)cc(OC)c1OC` the outcome was “inactive”.
With `CC(C)c1ccc(NC(=O)CSc2nnc(-c3ccccn3)n2C)cc1` the outcome was “inactive”.
For `Cc1ccc(/C=N/NC(=O)CSc2nc3ccccc3n2C)s1`, the outcome was “inactive”.
With `COc1ccccc1C(=O)NNC1=C(C(=O)C(F)(F)F)CCC1` the outcome was “inactive”.
For `COc1nc(N(C#N)CC(N)=O)nc(N2CCCC2)n1`, the outcome was “inactive”.
In the case of `CC1CCN(CC(CS(=O)(=O)c2ccc([N+](=O)[O-])cc2)N2CCC(C)CC2)CC1` (stereo not drawn), the outcome is reported as “inactive”.
With `O=c1c2cnn(-c3ccccc3)c2ncn1CCc1ccccc1` the outcome was “inactive”.
In the case of `COc1cccc(-c2nc(CS(=O)CC(=O)NCCCOC(C)C)c(C)o2)c1` (stereo not drawn), the outcome is reported as “inactive”.
In the case of `O=C(N/N=C/c1ccc(N2CCCC2)c([N+](=O)[O-])c1)c1cccnc1`, the outcome is reported as “inactive”.
With `Cc1ccsc1/C=N/NC(=O)c1ccncc1` the outcome was “inactive”.
With `Cc1cc(C)n(-c2nc3ccccc3nc2N2CCN(C(=O)c3ccc(F)cc3)CC2)n1` the outcome was “inactive”.
In the case of `CSc1nnc(-c2cccc(NC(=S)NN)c2)o1`, the outcome is reported as “inactive”.
In the case of `Cc1cccc(-n2ccnc2CN2CCN(C3CCCC3)C(CCO)C2)c1` (stereo not drawn), the outcome is reported as “inactive”.
In the case of `C[N+](C)(CCCCCC[N+](C)(C)CCCN1C(=O)c2cccc3cccc(c23)C1=O)CCCN1C(=O)c2cccc3cccc(c23)C1=O`, the outcome is reported as “inactive”.
With `O=C(c1ccccc1F)N1C(=O)c2cccc3cccc1c23` the outcome was “inactive”.
With `Cc1ccc(/C=N/n2c(C)nc3ccccc3c2=O)s1` the outcome was “inactive”.
For `Cc1ccc(-c2[nH]ncc2/C=N/n2c(C)nc3ccccc3c2=O)cc1`, the outcome was “inactive”.
For `CCc1ccccc1NC(=O)c1onc(C)c1Cl`, the outcome was “inactive”.
For `CCCN(CCC)CCNC(=O)C1CCN(Cc2nc(-c3ccc(Cl)cc3)oc2C)CC1`, the outcome was “inactive”.
With `Cc1onc(-c2ccccc2Cl)c1C(=O)NNC(=O)C1CCN(Cc2ccccc2)CC1` the outcome was “inactive”.
In the case of `O=C(/C=C/c1ccccc1)OCc1cnc(Cl)s1`, the outcome is reported as “inactive”.
For `O=C(/C=C/c1ccccc1)NC(=S)N1CCSCC1`, the outcome was “inactive”.
In the case of `COC(=O)c1cc2nc(-c3ccccc3)cc(C)n2n1`, the outcome is reported as “inactive”.
In the case of `CCC(C)n1c(SCC(=O)NCc2ccco2)nnc1-c1cccc(S(=O)(=O)N2CCOCC2)c1` (stereo not drawn), the outcome is reported as “inactive”.
With `COC(=O)c1ccccc1NC(=O)CSc1ncn[nH]1` the outcome was “inactive”.
In the case of `CSc1cccc(NC(=O)/C=C/c2ccco2)c1`, the outcome is reported as “inactive”.
For `COc1cccc(C(=O)Nc2cccc(SC)c2)c1`, the outcome was “inactive”.
For `Cc1ccc(-c2c[n+](Cc3ccc(Cl)c(Cl)c3)c3n2CCC3)cc1`, the outcome was “inactive”.
For `CC1CCCC(NC(=O)COC(=O)Cc2c[nH]c3ccccc23)C1C` (stereo not drawn), the outcome was “inactive”.
For `CCC(=O)Nc1nc(C)c(C(=O)N2CCCCC2)s1`, the outcome was “inactive”.
With `O=C(N/N=C/c1cccnc1)c1ccc(F)cc1` the outcome was “inactive”.
With `CC(/C=C\c1cccnc1)=C/C(=O)O` the outcome was “inactive”.
For `Cc1ccc(C(C)C)c(OCCNC(=O)c2ccccc2O)c1`, the outcome was “inactive”.
For `O=C(Nc1ncccc1O)c1c(O)c2ccccc2[nH]c1=O`, the outcome was “inactive”.
With `CCC(Sc1nccn1C)C(=O)Nc1nnc(C)s1` (stereo not drawn) the outcome was “inactive”.
With `Cc1ccc(-c2noc(CN3CCCCC3)n2)cc1` the outcome was “inactive”.
For `OCCN1CCN(Cc2cc(Cl)c3cccnc3c2O)CC1`, the outcome was “inactive”.
In the case of `Cc1nc(N2CCOCC2)c2c(C)c(C(=O)Nc3ccccc3C(F)(F)F)sc2n1`, the outcome is reported as “inactive”.
For `O=c1c2ccccc2nc(COc2ccccc2)n1/N=C/c1ccc(O)cc1O`, the outcome was “inactive”.
In the case of `CCn1c(SCC(=O)Nc2oc(-c3ccccc3)c(-c3ccccc3)c2C#N)nnc1-c1ccco1`, the outcome is reported as “inactive”.
With `CCCC(CCC)C(=O)NCCN1CCOCC1` the outcome was “inactive”.
With `COc1cccc(-c2ccc(SCc3ccccn3)nn2)c1` the outcome was “inactive”.
With `Fc1ccc(/C=N/Nc2nc3ccccc3[nH]2)cc1F` the outcome was “inactive”.
For `CC1CCN(CCOCCOc2ccc(Br)cc2Cl)CC1`, the outcome was “inactive”.
In the case of `COC(=O)c1cc2sccc2n1Cc1nc(-c2ccc(OC)cc2)oc1C`, the outcome is reported as “inactive”.
In the case of `Oc1c(CN2CCN(c3ccccn3)CC2)cc(Cl)c2cccnc12`, the outcome is reported as “inactive”.
With `Cc1cc2cc(CNC(=O)C(C)Oc3ccccc3)ccc2n1C` (stereo not drawn) the outcome was “inactive”.
For `CNCCCC1c2ccccc2C=Cc2ccccc21`, the outcome was “inactive”.
With `COc1cc(OC)c(C2CC(=O)N3CN(c4ccccc4)CSC3=C2C#N)cc1OC` (stereo not drawn) the outcome was “inactive”.
In the case of `COc1ccccc1-c1nc(C(F)(F)F)c(OC)o1`, the outcome is reported as “inactive”.
For `Cc1nc(C)c(-c2ccc(SCc3ccccc3F)nn2)s1`, the outcome was “inactive”.
For `NC(=O)c1cc(S(=O)(=O)Nc2cccc(F)c2)co1`, the outcome was “inactive”.
With `Cc1c(/C=N/NC(=O)c2sc3ccccc3c2Cl)cnn1C` the outcome was “inactive”.
In the case of `O=C(NC1=NCCS1)c1cccc2ccccc12`, the outcome is reported as “inactive”.
In the case of `CCn1ncc(/C=N\NC(=O)c2csc3ccccc23)c1C`, the outcome is reported as “inactive”.
For `COc1ccc(C(=O)N/N=C/c2cccnc2)cc1`, the outcome was “inactive”.
For `O=C(NC1CC1)C1CCN(C2CCN(C(=O)Cc3ccc(F)cc3)CC2)CC1`, the outcome was “inactive”.
With `CN1C(=O)N2CN(C3CCCCC3)CN3C(=O)N(C)C1C23` (stereo not drawn) the outcome was “inactive”.
In the case of `CCn1nccc1C(=O)Nc1cc(Cl)cc(Cl)c1`, the outcome is reported as “inactive”.
For `O=C(CCN1CCN(c2ccccc2)CC1)c1ccc(Cl)cc1`, the outcome was “inactive”.
In the case of `O=C(CCN1CCC(c2ccccc2)C1)c1ccc2c(c1)OCCO2` (stereo not drawn), the outcome is reported as “inactive”.
For `CCOC(=O)N1CCN(CC(=O)Nc2ccc(F)cc2F)CC1`, the outcome was “inactive”.
With `COc1ccc(C(=O)N2CCN(C(=O)Cc3ccccc3)CC2)cc1OC` the outcome was “inactive”.
In the case of `O=C(C[n+]1cn(C(F)F)c2ccccc21)c1ccc(Br)cc1`, the outcome is reported as “inactive”.
In the case of `O=C(c1cccs1)N1CCC(N2CCN(c3ccccc3)CC2)CC1`, the outcome is reported as “inactive”.
For `CCOC(=O)N1CCN(CCC(=O)c2ccc(Br)cc2)CC1`, the outcome was “inactive”.
In the case of `O=c1[nH]n(-c2ccccc2)c(=O)c2ccccc12`, the outcome is reported as “inactive”.
With `CCOc1ccc(S(=O)(=O)N2CCC(C(=O)NCCN3CCOCC3)CC2)cc1C` the outcome was “inactive”.
In the case of `O=c1c2ccccc2ncn1Cc1ccc(Cl)cc1`, the outcome is reported as “inactive”.
For `CCc1ccc(C(=O)CC2(O)C(=O)N(CN3CCOCC3)c3ccccc32)cc1` (stereo not drawn), the outcome was “inactive”.
For `CC(=O)C1=C(O)C(=O)N(CCN2CCOCC2)C1c1ccccc1` (stereo not drawn), the outcome was “inactive”.
With `O=C(COC(=O)/C=C/c1cccc(C(F)(F)F)c1)NCc1ccccc1` the outcome was “inactive”.
In the case of `CCC[C@H](CN[C@@H](CNC)[C@H](C)CC)NCCc1cc(C(F)(F)F)cc(C(F)(F)F)c1`, the outcome is reported as “inactive”.
With `COc1cc2c3cc1Oc1cc(ccc1O)C[C@@H]1c4c(cc(OC)c(O)c4Oc4ccc(cc4)C[C@H]3N(C)CC2)CCN1C` the outcome was “inactive”.
With `Cc1ccc(C(C[N+](=O)[O-])n2nc(C)cc2C)cc1` (stereo not drawn) the outcome was “inactive”.
For `CCN1C(=O)NC(c2ccccc2)C1=O` (stereo not drawn), the outcome was “inactive”.
In the case of `CCN(CC)CCCCCCCCOC(=O)c1cc(OC)c(OC)c(OC)c1`, the outcome is reported as “inactive”.
With `COc1cc(C(c2nnnn2C2CCCC2)N2CCN(C)CC2)cc(OC)c1OC` (stereo not drawn) the outcome was “inactive”.
For `O=S1(=O)CC=C(CSc2nc3ccccc3[nH]2)C1`, the outcome was “inactive”.
In the case of `Cc1ccc(-n2[nH]c(C)c(C=NCc3ccncc3)c2=O)cc1`, the outcome is reported as “inactive”.
For `Cc1ccnc(NS(=O)(=O)c2ccc(N=CC3=C(O)CC(C)(C)CC3=O)cc2)n1`, the outcome was “inactive”.
In the case of `CCC(Oc1ccccc1)C(=O)Nc1nnc(S(=O)(=O)N2CCCCC2)s1` (stereo not drawn), the outcome is reported as “inactive”.
In the case of `CCOc1ccc(C2CC(=O)NC(SCC(=O)OC)=C2C#N)cc1` (stereo not drawn), the outcome is reported as “inactive”.
For `COc1ccc(-c2cc(C(=O)Nc3ccc(S(=O)(=O)Nc4onc(C)c4C)cc3)c3ccccc3n2)cc1OC`, the outcome was “inactive”.
In the case of `CCC(CC)C(=O)NCCc1cc2ccc(C)cc2[nH]c1=O`, the outcome is reported as “inactive”.
In the case of `O=Cc1ccc(N2CCCCCC2)cc1`, the outcome is reported as “inactive”.
For `CCOC(=O)C1=C(C)NC(SCC(N)=O)=C(C#N)C1c1ccncc1` (stereo not drawn), the outcome was “inactive”.
In the case of `COc1ccccc1C(=O)N1CC2(C)CC1CC(C)(C)C2` (stereo not drawn), the outcome is reported as “inactive”.
With `COc1ccc(Cl)cc1-c1n[nH]c(=S)o1` the outcome was “inactive”.
